From PubChem BioAssay AID1159580 (chemical genetic matrix, 2015)
Values joined by “and” are separate entries in the source; they are usually repeats but may differ in a detail not shown here. Identical values can stand only once. The whole screen tested about 5,500 compounds, of which about 2,000 (36%) were called active. Another 18% or so got no clear call; they are omitted. No stated cut-off is given here; in the data, active means normalized growth mostly below about 0.91 (no sharp cut-off); inconclusive means no clear call, values can overlap the other calls; inactive means mostly above about 0.92. This is one part of the list.

Assay: chemical genetic growth profiling, strain panel (AID 1159580);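 further: tested at 20 µM; growth read once vehicle control cultures reached saturation at 30 °C; 1 = growth at the plate median or of vehicle wells; lower values mean less growth of the strain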
Conditions: S. cerevisiae deletion strains, growth OD

Measured: normalized growth

C[C@]12CCC3c4ccc(OC(=O)c5ccccc5)cc4CCC3C1CCC2=O (stereo not given in full)
inactive: locus YAL013W, strain DEP1, active compounds read low 0.986 | locus YAL021C, strain ccr4, active compounds read low 1 | locus YAL026C, strain drs2, active compounds read low 0.989 | locus YAL030W, strain snc1, active compounds read low 0.99 | locus YBL061C, strain skt5, active compounds read low 0.987 | locus YBR009C, strain hhf1, active compounds read low 0.972 | locus YBR021W, strain FUR4, active compounds read low 0.981 | locus YBR023C, strain chs3, active compounds read low 0.984 | locus YBR171W, strain sec66, active compounds read low 0.977 | locus YBR229C, strain ROT2, active compounds read low 1 | locus YBR231C, strain swc5, active compounds read low 0.987 | locus YBR279W, strain paf1, active compounds read low 0.988 | locus YCL011C, strain gbp2, active compounds read low 0.987 | locus YCL016C, strain dcc1, active compounds read low 0.985 | locus YCL029C, strain bik1, active compounds read low 0.996 | locus YCL061C, strain MRC1, active compounds read low 0.988 | locus YCL069W, strain vba3, active compounds read low 0.986 | locus YCR088W, strain abp1, active compounds read low 0.984 | locus YDL005C, strain med2, active compounds read low 0.987 | locus YDL035C, strain GPR1, active compounds read low 0.986 | locus YDL040C, strain nat1, active compounds read low 0.993 | locus YDL074C, strain BRE1, active compounds read low 0.974 | locus YDL101C, strain DUN1, active compounds read low 1 | locus YDL185W, strain tfp1, active compounds read low 0.951 | locus YDL192W, strain arf1, active compounds read low 1.02 | locus YDR001C, strain nth1, active compounds read low 0.986 | locus YDR069C, strain doa4, active compounds read low 0.98 | locus YDR101C, strain arx1, active compounds read low 0.969 | locus YDR137W, strain rgp1, active compounds read low 1 | locus YDR159W, strain sac3, active compounds read low 0.968 | locus YDR162C, strain NBP2, active compounds read low 1.01 | locus YDR195W, strain ref2 0.934 | locus YDR297W, strain sur2, active compounds read low 0.985 | locus YDR318W, strain mcm21, active compounds read low 1.02 | locus YDR334W, strain swr1, active compounds read low 0.986 | locus YDR335W, strain msn5, active compounds read low 0.982 | locus YDR388W, active compounds read low 0.992 | locus YDR392W, strain spt3, active compounds read low 0.864 | locus YDR502C, strain sam2, active compounds read low 1 | locus YEL003W, strain gim4, active compounds read low 0.977 | locus YEL037C, strain rad23, active compounds read low 0.98 | locus YEL061C, strain CIN8 (second series), active compounds read low 0.981 | locus YEL061C, strain CIN8, active compounds read low 1 | locus YER015W, strain faa2, active compounds read low 0.991 | locus YER016W, strain bim1, active compounds read low 0.969 | locus YER110C, active compounds read low 0.982 | locus YER111C, strain swi4, active compounds read low 0.974 | locus YER155C, strain BEM2 (second series), active compounds read low 0.974 | locus YER155C, strain BEM2, active compounds read low 0.996 | locus YER167W, strain BCK2, active compounds read low 1.01 | locus YFR010W, strain ubp6, active compounds read low 0.993 | locus YGL078C, strain dbp3, active compounds read low 1.01 | locus YGL086W, strain mad1, active compounds read low 0.972 | locus YGL167C, strain pmr1, active compounds read low 0.965 | locus YGL173C, strain kem1, active compounds read low 0.988 | locus YGL227W, strain vid30, active compounds read low 0.986 | locus YGL240W, strain doc1, active compounds read low 0.99 | locus YGL248W, strain PDE1, active compounds read low 1.02 | locus YGL253W, strain hxk2, active compounds read low 0.976 | locus YGR135W, strain pre9, active compounds read low 1.03 | locus YGR252W, strain gcn5, active compounds read low 1.2 | locus YHR013C, strain ard1, active compounds read low 0.939 | locus YHR027C, strain rpn1, active compounds read low 0.996 | locus YHR030C, strain SLT2, active compounds read low 0.991 and 1.06 | locus YHR079C, strain IRE1 (second series), active compounds read low 0.997 | locus YHR079C, strain IRE1, active compounds read low 1.07 | locus YHR094C, strain hxt1, active compounds read low 0.999 | locus YHR129C, strain ARP1, active compounds read low 0.997 | locus YHR142W, strain chs7, active compounds read low 0.996 | locus YHR200W, strain rpn10, active compounds read low 0.994 | locus YIL066C, strain RNR3, active compounds read low 1 | locus YIL073C, strain SPO22, active compounds read low 0.933 | locus YIL125W, strain kgd1, active compounds read low 1 | locus YIR030C, strain dcg1, active compounds read low 1.01 | locus YJL092W, strain hpr5, active compounds read low 0.98 | locus YJL095W, strain BCK1 (second series), active compounds read low 0.992 | locus YJL095W, strain BCK1, active compounds read low 1.05 and 1.07 | locus YJL115W, strain asf1, active compounds read low 0.995 | locus YJL129C, strain trk1, active compounds read low 0.979 | locus YJL134W, strain LCB3, active compounds read low 0.987 | locus YJL154C, strain vps35, active compounds read low 0.986 | locus YJL164C, strain tpk1, active compounds read low 0.977 | locus YJL166W, strain qcr8, active compounds read low 0.983 | locus YJL168C, strain set2, active compounds read low 0.996 | locus YJL187C, strain SWE1 (second series), active compounds read low 1.01 | locus YJL187C, strain SWE1, active compounds read low 0.996 | locus YJR043C, strain POL32, active compounds read low 1.01 | locus YJR066W, strain TOR1, active compounds read low 1.01 | locus YJR075W, strain HOC1, active compounds read low 0.998 | locus YKL009W, strain mrt4, active compounds read low 0.977 | locus YKL068W, active compounds read low 0.975 | locus YKL085W, strain MDH1 (second series), active compounds read low 1.01 | locus YKL085W, strain MDH1, active compounds read low 1.01 | locus YKL160W, strain elf1, active compounds read low 1.01 | locus YKR001C, strain vps1, active compounds read low 0.993 | locus YKR026C, strain gcn3, active compounds read low 0.978 | locus YKR091W, strain srl3, active compounds read low 0.986 | locus YLL001W, strain dnm1, active compounds read low 0.998 | locus YLL026W, active compounds read low 0.984 | locus YLL041C, strain sdh2, active compounds read low 0.989 | locus YLR027C, strain aat2, active compounds read low 0.998 | locus YLR039C, strain RIC1, active compounds read low 1.01 | locus YLR058C, strain SHM2, active compounds read low 1.01 | locus YLR102C, strain apc9, active compounds read low 0.993 | locus YLR113W, strain HOG1, active compounds read low 1 | locus YLR221C, strain rsa3, active compounds read low 1.01 | locus YLR258W, strain gsy2, active compounds read low 0.971 | locus YLR262C, strain YPT6 (second series), active compounds read low 0.94 | locus YLR262C, strain YPT6, active compounds read low 0.959 | locus YLR268W, strain sec22, active compounds read low 0.972 | locus YLR320W, strain mms22, active compounds read low 0.98 | locus YLR330W, strain CHS5, active compounds read low 0.984 | locus YLR342W, strain FKS1 (second series), active compounds read low 1.01 | locus YLR342W, strain FKS1, active compounds read low 0.979 | locus YLR357W, strain rsc2, active compounds read low 0.947 | locus YLR370C, strain arc18, active compounds read low 0.99 | locus YLR371W, strain rom2, active compounds read low 1 | locus YLR384C, strain iki3, active compounds read low 0.985 | locus YLR418C, strain cdc73, active compounds read low 1.07 | locus YML016C, strain PPZ1, active compounds read low 0.998 | locus YML032C, strain rad52, active compounds read low 1.03 | locus YML120C, strain ndi1, active compounds read low 0.986 | locus YML124C, strain tub3, active compounds read low 1.01 | locus YMR058W, strain fet3, active compounds read low 0.985 | locus YMR078C, strain ctf18, active compounds read low 1.01 | locus YMR125W, strain sto1, active compounds read low 0.978 | locus YMR129W, active compounds read low 0.969 | locus YMR205C, strain PFK2, active compounds read low 0.949 | locus YMR223W, strain ubp8, active compounds read low 1.04 | locus YMR231W, strain pep5, active compounds read low 0.979 | locus YMR263W, strain SAP30, active compounds read low 0.997 | locus YMR307W, strain GAS1, active compounds read low 1.22 | locus YNL067W, strain RPL9B, active compounds read low 1.02 | locus YNL071W, strain lat1, active compounds read low 0.993 | locus YNL128W, strain TEP1, active compounds read low 0.971 | locus YNL153C, strain GIM3, active compounds read low 1.02 | locus YNL183C, strain NPR1, active compounds read low 1.01 | locus YNL209W, strain ssb2, active compounds read low 0.989 | locus YNL233W, strain BNI4, active compounds read low 1.01 | locus YNL248C, strain rpa49, active compounds read low 1.01 | locus YNL250W, strain rad50, active compounds read low 0.96 | locus YNL271C, strain bni1, active compounds read low 1.02 | locus YNL298W, strain CLA4, active compounds read low 1.01 | locus YNL307C, strain MCK1, active compounds read low 0.996 | locus YNL322C, strain KRE1 (second series), active compounds read low 0.994 | locus YNR049C, strain mso1, active compounds read low 0.98 | locus YNR052C, strain pop2, active compounds read low 1.02 | locus YOL012C, strain htz1 1.22 | locus YOL147C, strain pex11, active compounds read low 0.998 | locus YOR001W, strain rrp6, active compounds read low 1.01 | locus YOR061W, strain CKA2, active compounds read low 1.01 | locus YOR069W, strain VPS5, active compounds read low 0.993 | locus YOR070C, strain gyp1, active compounds read low 0.984 | locus YOR080W, strain dia2, active compounds read low 0.983 | locus YOR083W, strain WHI5, active compounds read low 1.03 | locus YOR106W, strain vam3, active compounds read low 1.04 | locus YOR136W, strain idh2, active compounds read low 0.992 | locus YOR144C, strain elg1, active compounds read low 0.998 | locus YOR184W, strain ser1, active compounds read low 0.975 | locus YOR231W, strain MKK1, active compounds read low 1.08 | locus YOR265W, strain rbl2, active compounds read low 0.989 | locus YOR270C, strain vph1, active compounds read low 0.99 | locus YOR290C, strain snf2, active compounds read low 0.912 | locus YOR316C, strain cot1, active compounds read low 0.993 | locus YPL051W, strain arl3, active compounds read low 1.02 | locus YPL078C, strain atp4, active compounds read low 0.998 | locus YPL106C, strain sse1, active compounds read low 0.972 | locus YPL240C, strain hsp82, active compounds read low 0.997 | locus YPL241C, strain CIN2, active compounds read low 0.999 | locus YPL256C, strain CLN2, active compounds read low 1.12 | locus YPR119W, strain clb2, active compounds read low 1.01 | locus YPR141C, strain kar3, active compounds read low 1.01 | locus YPR163C, strain tif3, active compounds read low 1 | locus YPR167C, strain met16, active compounds read low 1.01 | strain wtn01, active compounds read low 0.983
